TDP-43 yeast inh – inhibitors of TDP-43 toxicity in yeast. TDP-43 expressing yeast growth rescue, BacTiter-Glo, 24 h. 410,000 tested, 1.8% active. Potency, µM (top dose mostly 46.1 µM), without a hit: at the highest dose growth rescue (activation), hits mostly activators. AID 652104; also: potency is read from the fitted curve at half-maximal effect; % of control where 0% means no effect; nearly all actives have a fitted effect of over 50% in size
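Galactose-induced TDP-43 yeast, OD600=0.02, compound pinned; 24 hr, 30 deg C; BacTiter-Glo luminescence for growth. Inhibitors of TDP-43 toxicity read as activators.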
Mito fusion act – blocks mitochondrial division or promotes mitochondrial fusion | S. cerevisiae fusion-defective mutant growth rescue, CellTiterGlo 48 h | 320,000 tested, 0.23% active | Potency, µM (titrated, usually from 46.1 µM), for the others: at the highest dose growth rescue (activation), hits mostly activators | AID 485298; also: potency is read from the fitted curve at half-maximal effect; % of control where 0% means no effect; nearly all actives have a fitted effect of over 45% in size
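Compounds are tested for their ability to restore growth of mitochondrial fusion-defective yeast strains at non-permissive 37C in YPEG medium over 48 hours. Viability is quantified by luciferase luminescence.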
aSyn rescue – rescues yeast growth from alpha-synuclein toxicity | Yeast expressing alpha-synuclein, growth rescue, BacTiter-Glo, 24 h | Potency, µM (doses to about 46.1 µM), inactives show at the highest dose growth rescue (activation), hits mostly activators | 370,000 tested, 0.14% active; also: potency is read from the fitted curve at half-maximal effect; % of control where 0% means no effect; nearly all actives have a fitted effect of over 65% in size
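Screening used galactose-induced yeast with toxic alpha-synuclein levels, exposed to compound for 24 hr at 30 deg C. Cell growth, read with BacTiter-Glo luminescence, gave the measured signal.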
pAkt inh – blocks phosphorylation of Akt | activity change, % for hits at 50 µM | 360,000 tested, 0.32% active | Neuro2A IGF-stimulated pAkt S473 HTRF, 20 min; stronger effect = lower value; in the data active = activity change below about -80%; inconclusive = mostly about -51% to -80%; also: % is scaled to controls: 0 for no effect and ±100 for the full control effect
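Neuro2A cells (4,500/well, DMEM with 0.5% FBS) were treated with compound at a single 50 µM final concentration, stimulated with 6 nM IGF for 20 min at 37 °C, and lysed. Phospho-Akt Ser473 was read by HTRF as 665/615 ratio ×10^4.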
Anesthetic bind – candidate novel general anesthetic via apoferritin binding | apoferritin/1-aminoanthracene competitive binding, fluorescence | Potency, µM (titrated, usually from 77.5 µM), for the others: at the top dose activity change, negative = displacement, usual class: inhibitors | 350,000 tested, 0.074% active | AID 485281; also: potency is read from the fitted curve at half-maximal effect; % is scaled to controls: 0 for no effect and ±100 for the full control effect; nearly all actives have a fitted effect of over 20% in size
Target sequence (P02791 2-175 limits assumed): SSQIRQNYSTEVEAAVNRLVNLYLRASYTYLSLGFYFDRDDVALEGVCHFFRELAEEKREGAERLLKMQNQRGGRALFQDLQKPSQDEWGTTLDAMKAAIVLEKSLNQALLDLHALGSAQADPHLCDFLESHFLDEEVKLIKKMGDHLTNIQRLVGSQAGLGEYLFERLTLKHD
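In PBS, apoferritin at 10 uM is loaded with 1-AMA from a 50% saturated solution. After 10 min of compound exposure at ambient temperature, reduced 535 nm fluorescence indicates probe displacement.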
CCT chaperon mod – changes cytosolic chaperonin activity. purified chaperonin ATPase assay, HTRF ADP detection, 30 min. activity change, % (no concentration beside the values), hits read low. 360,000 tested, 0.3% active. AID 651819; in the data active = activity change below about -30%; also: % is scaled to controls: 0 for no effect and ±100 for the full control effect
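Enzyme 40 or 20 nM (batch-dependent) in Tris pH 7.4/KCl/MgCl2/DTT; cpd 76 uM single point; ATP 10 uM; 30 min 37 °C; Transcreener ADP HTRF detection, 30 min RT; ratio 665/615.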
Active calls of the source: *. In the library only some 2.5% were active in any assay of this set; here they are far more common. Unless noted, calls follow the shape of the dose curve; as a rule, active = well fitted curve in the direction sought with a large enough effect; inconclusive = small, poorly fitted or top-dose-only effect, or another doubt; inactive = no such curve, though single readings can be large; an effect the other way counts as inactive or inconclusive.

`Oc1ccc(-c2nc3ccc4ccccc4c3c3c2CCC3)cc1O` gave TDP-43 yeast inh 26%, Mito fusion act 16µM*, aSyn rescue -49%, pAkt inh inactive, Anesthetic bind -17% and CCT chaperon mod -2.
CCOc1cccc2sc(N3CCN(C(=O)c4ccco4)CC3)nc12 was read as TDP-43 yeast inh inconclusive and Anesthetic bind -4%.
For CCc1c(C)sc(NC(=O)C2CC(c3c(F)cccc3Cl)=NO2)c1C#N (stereo not drawn) the results were TDP-43 yeast inh 20µM*, Mito fusion act -16%, aSyn rescue 0%, pAkt inh inactive, Anesthetic bind -10% and CCT chaperon mod -1.
`CC(=O)NC(Cc1c(F)c(F)c(F)c(F)c1F)C(=O)NCC(N)C(=O)c1ccccc1` (stereo not drawn) gave aSyn rescue -2%.
`COc1ccc(-c2nc3ccc(N4CCCC4)cc3c(=O)[nH]2)cc1OC` gave TDP-43 yeast inh -4%, Mito fusion act 4%, aSyn rescue 2%, pAkt inh inactive, Anesthetic bind 10% and CCT chaperon mod -79*.
O=C(Nc1nc(-c2ccccc2)cs1)c1cccs1 was read as TDP-43 yeast inh 13µM*, Mito fusion act -2%, aSyn rescue -30%, pAkt inh inactive, Anesthetic bind -21% and CCT chaperon mod -1.
For COc1ccc(-c2cc(C(F)(F)F)n3nc(C(=O)O)c(Cl)c3n2)cc1OC the results were TDP-43 yeast inh 19% and Anesthetic bind -1%.
Cc1c(Cl)ccc2sc(N3CCN(C(=O)C4CC4)CC3)nc12 was read as TDP-43 yeast inh 32µM* and Anesthetic bind -5%.
CCC(C)C(=O)Nc1c2c(nc3c1CCC3)CCCC2 (stereo not drawn) was read as TDP-43 yeast inh 5%, Mito fusion act 0%, aSyn rescue -6%, pAkt inh -101%*, Anesthetic bind -6% and CCT chaperon mod -4.
`O=C(CNc1ccc(Br)cc1)c1ccc(O)cc1` gave TDP-43 yeast inh 10µM*, Mito fusion act 20%, aSyn rescue -27%, pAkt inh inactive, Anesthetic bind -21% and CCT chaperon mod 0.
`CCCCS/C(N)=N/N=C/c1ccccc1O` gave TDP-43 yeast inh 11µM*, Mito fusion act 3%, aSyn rescue -3%, pAkt inh -111%*, Anesthetic bind 49% and CCT chaperon mod -2.
COc1ccc(NS(=O)(=O)c2ccc3[nH]c4c(c3c2)CCCCC4)cc1 was read as TDP-43 yeast inh 0% and Anesthetic bind 51%.
`CCC1CN(C(=O)N2CCC(C(=O)N3CCN(c4cccc(C)c4C)CC3)CC2)c2ccccc2O1` (stereo not drawn) gave TDP-43 yeast inh -24% and Anesthetic bind inconclusive.
For CC(N)(Cc1ccc(O)c(O)c1)C(=O)O (stereo not drawn) the results were Mito fusion act 17% and aSyn rescue -4%.
`Cc1noc2ncnc(Sc3ccc(Br)cc3)c12` gave TDP-43 yeast inh 5.6µM*, Mito fusion act -16%, aSyn rescue -11%, pAkt inh inactive, Anesthetic bind -9% and CCT chaperon mod -1.
`CCOC(=O)c1noc2ncn(Cc3ccc([N+](=O)[O-])cc3)c(=O)c12` gave TDP-43 yeast inh 20µM* and Anesthetic bind -10%.
CC(C)(C)C1CCc2nc(NC(=O)Cc3ccc(Cl)cc3)sc2C1 (stereo not drawn) was read as TDP-43 yeast inh 29% and Anesthetic bind 6%.
Screening CC(=NNC(=S)N1CC2CCC(CC2)C1)c1ccccn1 returned TDP-43 yeast inh 22µM*, aSyn rescue 22%, pAkt inh inactive and CCT chaperon mod -2.
Screening O=C(NC1CCCCC1)c1cnn2c1NC(=C1CC1)C=C2C(F)F returned aSyn rescue 19%.
Screening Cc1cccc(C)c1Nc1nnc(SCC(=O)c2ccc(Br)s2)s1 returned TDP-43 yeast inh 25%, Mito fusion act 18µM*, aSyn rescue inconclusive, pAkt inh inactive, Anesthetic bind -18% and CCT chaperon mod 0.
`O=[N+]([O-])c1ncccc1OCc1ccc(Cl)c(Cl)c1` gave TDP-43 yeast inh inconclusive, Mito fusion act 3%, aSyn rescue -2%, pAkt inh inactive, Anesthetic bind inconclusive and CCT chaperon mod -1.
CCCN1CNc2c(c(=O)[nH]c(=S)n2CCc2cc(OC)cc(OC)c2)C1 was read as aSyn rescue 1%.
`CCOc1ccc(OCC)c(NC(=O)c2csc3c2CCCC3)c1` gave TDP-43 yeast inh 11% and Anesthetic bind 99%.
Cc1cccc(NC(=O)C(=O)NCCc2sc(-c3ccccc3)nc2C)c1C was read as TDP-43 yeast inh 17%, aSyn rescue -1% and Anesthetic bind -3%.
`COc1ccc(-c2nc(N3CCN(S(=O)(=O)c4ccccc4)CC3)c3ccccc3n2)cc1` gave aSyn rescue 0%.
For COc1ccc(NC(=O)C(C2CC2)n2c(=O)c(-c3ccccc3)nc3ccccc32)cc1 (stereo not drawn) the results were TDP-43 yeast inh 20µM*, aSyn rescue 12% and pAkt inh inactive.
For O=C(CSc1ncccn1)N/N=C/c1ccc(OC2CSC2)cc1 the results were TDP-43 yeast inh 11µM*, Mito fusion act 2%, aSyn rescue 6%, pAkt inh inactive, Anesthetic bind -15% and CCT chaperon mod 1.
Screening CCOC(=O)N1CCN(S(=O)(=O)c2ccc(C(=O)Nc3nnc(C)o3)cc2)CC1 returned TDP-43 yeast inh -3%, Mito fusion act -3%, aSyn rescue -1%, pAkt inh inactive, Anesthetic bind 3% and CCT chaperon mod -1.
`CCN(Cc1ccccc1)C(=O)c1cnn(-c2ccc(F)cc2)c1-n1cccc1` gave TDP-43 yeast inh 35µM*, aSyn rescue 8% and Anesthetic bind inconclusive.
COc1ccc(-c2ccc(=O)n(CC(=O)Nc3ccc(N(C)C)cc3)n2)cc1 was read as TDP-43 yeast inh 23% and Anesthetic bind inconclusive.
Cc1ccc(-c2c(C(=O)NCc3ccccc3)oc(=O)c3ccccc23)cc1 was read as TDP-43 yeast inh -5%, Mito fusion act inconclusive, aSyn rescue 0%, pAkt inh inactive, Anesthetic bind 2% and CCT chaperon mod -2.
Screening O=C(Cc1ccccc1)Nc1ccc(Br)c(Cl)c1 returned TDP-43 yeast inh 24%, Mito fusion act 14µM*, aSyn rescue -5%, pAkt inh inactive, Anesthetic bind inconclusive and CCT chaperon mod -4.
